# Marburg entry inh: qHTS for inhibitors of binding or entry into cells for Marburg Virus. AID 540276, 2011. Marburg virus pseudotyped entry inhibition, cell reporter. Potency, µM (series often up to 37.8 µM), most hits filed as inhibitors. 300,000 compounds, 1.8% hits; calls by dose curve; tested in HEK293 cells
# FMDV inh: High Throughput Screening for Foot and Mouth Disease Virus Antivirals; FMDV antiviral cell-based qHTS; 410,000 compounds, 1.2% hits; Potency, µM (series often up to 57.9 µM), usual class: inhibitors; calls by dose curve; tested in HEK293T cells; also: read-out not given here; nearly all actives have a fitted effect of over 45% in size
# Lassa entry inh: qHTS for Inhibitors of binding or entry into cells for Lassa Virus. Lassa virus pseudotype entry inhibition, cell reporter. Potency, µM (highest dose often 37.9 µM), hits mostly inhibitors. 300,000 compounds, 1.2% hits. AID 540256, 2011; calls by dose curve; tested in HEK293 cells; also: nearly all actives have a fitted effect of over 50% in size
# HCMV inh: qHTS Assay for inhibitors of the human cytomegalovirus (HCMV); HFF cells, HCMV-luciferase reporter, 72 h; stronger effect = lower value; activity change, negative = inhibition, % at 57.5 µM; 410,000 compounds, 4.5% hits; AID 1259415, 2018; in the data active = activity change below about -60%; inconclusive = no clear call, values can overlap the other calls; inactive = above about -39%
#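 Inhibition of viral replication was scored as loss of reporter luminescence in HFFs infected with HCMV-luciferase (MOI 1 PFU/cell) for 72 h; compounds tested at 2 doses, normalized to buffer and Salinomycin controls.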
# SARS PLpro yeast: qHTS of Yeast-based Assay for SARS-CoV PLP; S. cerevisiae expressing SARS-CoV PLpro, growth rescue; Potency, µM (titrated, usually from 32.9 µM), usual class: activators; 330,000 compounds, 0.19% hits; calls by dose curve; also: nearly all actives have a fitted effect of over 55% in size
# HCV inh: qHTS Assay for Inhibitors of Hepatitis C Virus (HCV) | Huh7.5.1 HCVcc-Cre infection, luciferase reporter, 44 h | Potency, µM (top dose mostly 41.8 µM), usual class: inhibitors | 340,000 compounds, 3.4% hits; active = well fitted inhibition curve with a large enough effect; inconclusive = small, poorly fitted or top-dose-only effect, or another doubt; inactive = no such curve, though single readings can be large or run the other way
#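 A cell-based infection assay in which seeded cells (1,000 per well) receive test compound after 4 h, are inoculated with HCVcc-Cre at approximately 0.5 moi, and are incubated 44 h before luminescence detection.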
# Hits are given with their value; i = inactive; ? = inconclusive; nt = not tested or not shown; ! = repeats disagree; [ ] = remark or other dose. Shown are actives, neighbours in structure and some others; about 8% of the full set was active somewhere.
SMILES,Marburg entry inh,FMDV inh,Lassa entry inh,HCMV inh,SARS PLpro yeast,HCV inh
O=C(NCCCO)c1cc2c([nH]c3ccccc32)c(-c2ccccc2)n1,?,i,i,i,i,10µM
Cc1nn(Cc2ccc(Cl)cc2)c(C)c1NC(=O)C(c1ccccc1)c1ccccc1,?,i,i,-64.0,i,?
COc1cccc(CNc2nc3ccccc3c3nc(-c4cccc(C)c4)nn23)c1,?,i,nt,i,nt,nt
Cc1ccc(NS(=O)(=O)c2cccc(C(=O)NCCCN3CCCC3=O)c2)cc1,?,i,i,-101,i,i[8.37 µM]
CN(Cc1ccccc1)C(=O)CCSc1nc(-c2ccc3c(c2)OCO3)cc(C(F)(F)F)n1,?,i,?,i,i,10µM
Cc1nc2ccccc2nc(C)c1=NO,i,i,i,i,i,i
Cc1ccc(NC(=O)CN(Cc2ccco2)Cc2ccccc2O)cc1C,?,i,?,-64.1,i,?
COc1ccc(-c2ncncc2-c2ccc(Cl)cc2)c(O)c1,?,i,i,i,i,i
CC(C)N(Cc1ccccc1)C(=O)Cn1ncc2c([nH]c3ccccc32)c1=O,nt,?,i,i,nt,nt
COC(=O)C(O)(c1ccc(NC(=S)NC(=O)c2ccc(Cl)cc2Cl)c(C)c1)C(F)(F)F (stereo not given),?,?,5.8µM,i,i,?
CCN(CC)CCN1C(=O)C(=O)/C(=C(\O)c2ccc(F)cc2)[C@@H]1c1ccncc1,i,nt,nt,nt,nt,nt
O=C(O)c1ccc(CSCc2ccccc2)o1,nt,i,nt,-84.7,nt,nt
Cc1ccnc(N/C=C(/NC(=O)c2ccccc2)C(=O)NN)n1,i,i,i,-82.3,i,i
O=C1OC(N2C(=O)CC[C@H]2C(=O)Nc2ccc(Br)cc2F)c2ccccc21 (stereo not given in full),nt,i,nt,i,i,i
COc1ccc(CCNC(=O)Cn2c(=O)c3cccn3c3ccccc32)cc1OC,nt,i,?,i,nt,nt
CC(C)c1nc2ccc(C(=O)Nc3ccccc3F)cc2o1,nt,?,i,-62.6,nt,nt
COc1ccc(/C=C\C(=O)Nc2ccccc2C(=O)O)cc1OC,?,20µM,nt,nt,nt,nt
O=C(N[C@H]1CC[C@@]23CCCN2C(=O)CCC[C@H]3[C@H]1Cc1ccccc1)C(c1ccccc1)c1ccccc1,nt,nt,nt,i,nt,nt
COc1ccc(CCNC(=O)CCc2c(C)nc3c(c(C)nn3-c3ccc(C)cc3)c2C)c(OC)c1,i,i,?,i,nt,nt
O=C(Nc1ccc(Cl)cc1)Nc1csc([N+](=O)[O-])c1,?,i,?,-103,i,?
CCOc1ccccc1NC(=O)/C(C#N)=C/c1c(C)nn(-c2ccccc2)c1Cl,i,i,?,i,i,i
O=C(Nc1nc(-c2ccccc2)c(-c2ccccc2)o1)c1ccc(F)cc1,10µM,i,i,i,i,?
Cc1ccc2oc(C(=O)NCC(c3ccco3)N3CCCC3)c(C)c2c1 (stereo not given),nt,i,nt,i,i,31.6µM
O=C(CN(CC1CCCO1)C(=O)c1nsc(Cl)c1Cl)NC1CCCC1 (stereo not given),i,i,i,-66,i,i
CCN(CC)S(=O)(=O)c1cc(NC(=O)c2ccccc2OCc2c(C)noc2C)ccc1C,?,i,11µM,i,nt,i
SMILES,Marburg entry inh,FMDV inh,Lassa entry inh,HCMV inh,SARS PLpro yeast,HCV inh
COC(=O)C(C(C)=O)C1c2ccccc2C=C(C)N1C(=O)OC (stereo not given),i,nt,nt,nt,nt,nt
Cc1nn(Cc2ccc(C(=O)Nc3ccccc3F)cc2)c(C)c1Cl,nt,i,nt,-61.8,i,i
C=CCOC(=O)C1=C(C)N=C2SCCC(=O)N2C1/C=C/c1ccccc1 (stereo not given),nt,i,nt,-103,i,?
CC(C)(C)C(=O)Nc1ccc(C(=O)OC2CCCCC2)cc1,?,nt,?,nt,i,?
Cc1ccc(C(=O)Nc2ccc3c(c2)OCCO3)cc1,?,?,2.8µM,?,i,i
O=C(Nc1ccc(C(=O)OC2CCCCC2)cc1)c1ccncc1,?,i,?,-77.6,i,?
Cc1nn(-c2ccccc2)c2sc(C(=O)NC3CC3)cc12,i,i,?,i,i,13µM
CCN(CC)c1ccc(N=Cc2c(O)n(-c3ccccc3C)c(=O)[nH]c2=O)cc1,i,nt,i,i,i,i
Cc1nn(-c2nc3ccccc3[nH]2)c(N)c1-c1ccccc1,?,i,?,i,i,32µM
CCN(C(=O)c1ccc(=O)n(C)n1)c1c(N)n(Cc2ccccc2)c(=O)[nH]c1=O,i,i,i,-77,i,i
COc1cccc(CSc2nc3n(n2)C(CC(C)C)C(C(=O)Nc2ccccc2OC)=C(C)N3)c1 (stereo not given),nt,i,i,-70,nt,nt
CCOC(=O)C1CCN(C(=O)Cn2ncc3c4ccccc4n(Cc4ccc(F)cc4)c3c2=O)CC1,i,i,?,i,nt,nt
O=C(Nc1cccnc1)c1cc(-c2cccnc2)nc2ccc(Br)cc12,?,i,i,i,i,i
CC1OC(OC2CC(O)C3(CO)C4C(O)CC5(C)C(C6=CC(=O)OC6)CCC5(O)C4CCC3(O)C2)C(O)C(O)C1O (stereo not given),nt,?,nt,-72,nt,?
CCCOC(=O)c1cccc(NC(=O)COc2ccc([N+](=O)[O-])cc2)c1,i,25µM,i,i,i,?
CCOCCCNC(=O)c1ccc2c(c1)ncn2-c1ccc(C)cc1C,i,i,?,i,i,i
CCOc1ccc(NC(=O)c2cnsn2)cc1,8.9µM,i,?,i,i,i
COc1ccc(/C=N/Nc2nc(C)cc(-c3ccccc3)n2)c(OC)c1,i,i,i,i,i,?
Cc1ccc(Cc2nc3ccccc3nc2SCC(=O)Nc2ccc3c(c2)OCO3)cc1,nt,i,i,-66.1,nt,nt
O=C(NCCc1ccccc1)c1ccc2c(c1)N(Cc1ccc(F)cc1)C(=O)CS2,nt,?,i,i,nt,nt
Cc1ccccc1-n1cc(CNC(=O)CN2Cc3ccccc3OC(C)C2)cn1 (stereo not given),nt,i,nt,nt,nt,nt
Cc1ccccc1Nc1c(-c2ccccc2O)nc2sccn12,i,i,i,-64,nt,nt
CCCC(=O)N1CCC2(CC1)CN(C(=O)Nc1cccc(F)c1)[C@H](CO)c1c2c2ccc(OC)cc2n1C,nt,nt,nt,i,nt,nt
Cc1ccc(Cn2c(C(=O)O)c(CNCc3ccc(C)o3)c3ccc(C)cc32)cc1,nt,i,i,i,nt,nt
CN(C)S(=O)(=O)N1CCC(c2ccc(F)cc2)C(COc2ccc3c(c2)OCO3)C1 (stereo not given),2.8µM,i,?,i,i,?
CC(C)CC(=O)N1CCN(Cc2ccc(Cl)cc2)CC1,i,i,?,i,i,i
O=C1OC(c2ccccc2)(c2ccc(O)cc2)c2ccccc21 (stereo not given),?,i,i,i,nt,?

# Source: PubChem BioAssay
